Inconclusive results are not listed. A call without a number means that no potency is given here. Calls of active or inactive are those of the source. Calls come from the whole dose curve; as a rule, active = well fitted inhibition curve with a large enough effect; inconclusive = small, poorly fitted or top-dose-only effect; inactive = flat fitted curve, though single readings scatter.
Each compound was assayed on CP260 (assay: qHTS profiling for inhibitors of Plasmodium falciparum proliferation (AID 504749; note: nearly all actives have a fitted effect of over 60% in size)). Details: P. falciparum in erythrocytes, SYBR Green DNA, 72 h; series mostly up to 12.8 µM.
Procedure, shortened: (§1)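 Parasite proliferation within erythrocytes, 72 h exposure. Endpoint: SYBR Green I fluorescence after overnight lysis at room temperature. Controls: 0.29 uM artemisinin, DMSO.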
`CC1(C)S[C@H]2C(NC(=O)[C@@H](N)c3ccc(O)cc3)C(=O)N2[C@@H]1C(=O)O` (stereo partly specified) was tested, and the Potency was “inactive”.
For `CN(C)CCc1c[nH]c2ccc(CC3COC(=O)N3)cc12` (stereo unspecified), the Potency was “inactive”.
`C[C@@]12CCC(=O)C=C1C=CC1C2CC[C@]2(C)C1CC[C@@]21CCC(=O)O1` (stereo partly specified) was tested, and the Potency was “inactive”.
For `NC(CCC(=O)N[C@@H](CS)C(=O)NCC(=O)O)C(=O)O` (stereo partly specified), the Potency was 7.94 µM (active).
In the case of `CC(C)Oc1ccc2c(=O)cc(-c3ccccc3)oc2c1`, the Potency is reported as “inactive”.
With `CCCCCCCCCc1ccc(OCCOCCOCCOCCOCCOCCOCCOCCOCCO)cc1` the Potency was “inactive”.
For `N[C@@H]1C(O)OC(CO)C(O)C1O` (stereo partly specified), the Potency was “inactive”.
For `CCC1OC(=O)CC(O)C(C)[C@@H](O[C@@H]2OC(C)[C@H](O[C@@H]3C[C@@](C)(O)C(O)C(C)O3)C(N(C)C)C2O)[C@H](CC=O)CC(C)C(=O)/C=C/C(C)=C/[C@@H]1COC1OC(C)C(O)C(OC)[C@@H]1OC` (stereo partly specified), the Potency was 1.12 µM (active).
For `CCC(=O)O[C@@]1(C(=O)CCl)C(C)CC2C3CCC4=CC(=O)C=C[C@@]4(C)[C@]3(F)C(O)C[C@]21C` (stereo partly specified), the Potency was 10 µM (active).
For `CC(=O)[C@]1(O)CCC2C3C=C(Cl)C4=CC(=O)C5CC5[C@@]4(C)C3CC[C@]21C` (stereo partly specified), the Potency was “inactive”.
`C[C@@]12C=CC(=O)C=C1CCC1C3CC(O)[C@@](O)(C(=O)CO)[C@]3(C)CC(O)[C@]12F` (stereo partly specified) was tested, and the Potency was “inactive”.
With `CCC1OC(=O)C(C)[C@@H](O[C@H]2C[C@@](C)(OC)C(O)C(C)O2)C(C)[C@@H](O[C@@H]2OC(C)CC(N(C)C)C2O)[C@@](C)(O)CC(C)C(=O)[C@@H](C)C(O)[C@]1(C)O` (stereo partly specified) the Potency was “inactive”.
`CCC(C)C(=O)OC1CC(O)C=C2C=CC(C)C(CCC(O)CC(O)CC(=O)O)C21` (stereo unspecified) was tested, and the Potency was “inactive”.
`OCC1OC(n2cnc3c(=S)nc[nH]c32)C(O)C1O` (stereo unspecified) was tested, and the Potency was “inactive”.

What follows are compounds tested on CP262 in the same assay as above. Details: P. falciparum in erythrocytes, SYBR Green DNA, 72 h; series mostly up to 12.8 µM.
Procedure, shortened: as §1
For `CC1(C)S[C@H]2C(NC(=O)[C@@H](N)c3ccc(O)cc3)C(=O)N2[C@@H]1C(=O)O` (stereo partly specified), the Potency was “inactive”.
For `C[C@@]12CCC(=O)C=C1C=CC1C2CC[C@]2(C)C1CC[C@@]21CCC(=O)O1` (stereo partly specified), the Potency was “inactive”.
With `NC(CCC(=O)N[C@@H](CS)C(=O)NCC(=O)O)C(=O)O` (stereo partly specified) the Potency was “inactive”.
With `CC(C)Oc1ccc2c(=O)cc(-c3ccccc3)oc2c1` the Potency was “inactive”.
`CCCCCCCCCc1ccc(OCCOCCOCCOCCOCCOCCOCCOCCOCCO)cc1` was tested, and the Potency was “inactive”.
With `CC(=O)O[C@@]1(C(C)=O)CCC2C3CC(C)C4=CC(=O)CC[C@@]4(C)C3CC[C@]21C` (stereo partly specified) the Potency was “inactive”.
With `CC(=O)OCC(=O)[C@@]12OC3(CCCC3)OC1CC1C3CCC4=CC(=O)C=C[C@@]4(C)[C@]3(F)C(O)C[C@]12C` (stereo partly specified) the Potency was “inactive”.
`C=Cc1c(C)/c2[n-]/c1=C\c1[n-]c(c(CC)c1C)/C=c1\[n-]c3c(c1C)C(=O)C(C(=O)[O-])C=3c1[n-]c(c(C)c1CCC(=O)[O-])\C=2.[Cu].[Na+].[Na+]` (stereo unspecified) was tested, and the Potency was “inactive”.
With `CC(=O)[C@]1(O)CCC2C3C=C(Cl)C4=CC(=O)C5CC5[C@@]4(C)C3CC[C@]21C` (stereo partly specified) the Potency was “inactive”.
`CO[C@]12C(COC(N)=O)C3=C(C(=O)C(C)=C(N)C3=O)N1CC1NC12` (stereo partly specified) was tested, and the Potency was “inactive”.
For `COC1OC(CO)C(OC2OC(C(=O)O)C(OC3OC(COS(=O)(=O)O)C(OC4OC(C(=O)O)C(OC5OC(CO)C(OC6OC(C(=O)O)C(OC7OC(COS(=O)(=O)O)C(OC8OC(C(=O)O)=C[C@H](O)C8OS(=O)(=O)O)C(O)C7NC(C)=O)[C@@H](O)C6O)C(O)C5NC(C)=O)[C@@H](O)C4O)C(O)C3NC(C)=O)[C@@H](O)C2O)C(O)C1NC(C)=O` (stereo partly specified), the Potency was “inactive”.
For `C[C@@]12C=CC(=O)C=C1CCC1C3CC(O)[C@@](O)(C(=O)CO)[C@]3(C)CC(O)[C@]12F` (stereo partly specified), the Potency was “inactive”.
In the case of `CCC1OC(=O)C(C)[C@@H](O[C@H]2C[C@@](C)(OC)C(O)C(C)O2)C(C)[C@@H](O[C@@H]2OC(C)CC(N(C)C)C2O)[C@@](C)(O)CC(C)C(=O)[C@@H](C)C(O)[C@]1(C)O` (stereo partly specified), the Potency is reported as “inactive”.
For `CC1C2CCC3C4CC=C5CC(N(C)C)CC[C@@]5(C)C4CC[C@@]32CN1C` (stereo partly specified), the Potency was “inactive”.
In the case of `COC1CC(O[C@H]2/C(C)=C/CC3CC(C[C@]4(CCC(C)C(C5CCCCC5)O4)O3)OC(=O)[C@H]3C=C(C)/C(=N/O)C4OC/C(=C\C=C\[C@@H]2C)[C@@]43O)OC(C)C1O` (stereo partly specified), the Potency is reported as “inactive”.
For `CCC(C)C(=O)OC1CC(O)C=C2C=CC(C)C(CCC(O)CC(O)CC(=O)O)C21` (stereo unspecified), the Potency was “inactive”.
`OCC1OC(n2cnc3c(=S)nc[nH]c32)C(O)C1O` (stereo unspecified) was tested, and the Potency was “inactive”.
Potency is the fitted concentration of half-maximal effect.
